Compound activity from PubChem.
Shown are actives, neighbours in structure and some others; about 3.2% of the full set was active somewhere.
Tau ThT inhib – qHTS for Inhibitors of Tau Fibril Formation, Thioflavin T Binding; AID 1460, 2008; Potency, µM (doses to about 57.4 µM), for inactives: top-dose activity, negative = inhibition, most hits filed as inhibitors; Microtubule-associated protein tau (Homo sapiens), P10636; actives 2.1% (n = 270,000); recombinant tau K18 P301L, heparin-induced fibrillization, ThT fluorescence; note: nearly all actives have a fitted effect of over 55% in size
Target sequence (P10636 561-689 P618L limits assumed): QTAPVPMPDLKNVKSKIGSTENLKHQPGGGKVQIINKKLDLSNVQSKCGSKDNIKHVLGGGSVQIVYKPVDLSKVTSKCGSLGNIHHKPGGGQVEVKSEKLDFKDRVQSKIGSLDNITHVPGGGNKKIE
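Fibril formation assay: tau K18 P301L at 15 uM with trace Alexa 594 label, heparin inducer 20 uM, pH 7 sodium acetate buffer, 37 C for 6 hr; endpoint ThT signal.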
TRb-SRC2 inh – qHTS for Inhibitors of the Interaction of Thyroid Hormone Receptor and Steroid Receptor Coregulator 2; Potency, µM (titrated, usually from 106 µM), inactives show at the top dose activity change, negative = inhibition, most hits filed as inhibitors; Thyroid hormone receptor beta (Homo sapiens), P10828; AID 1469, 2008; actives 0.065% (n = 280,000); TRbeta-SRC2 peptide binding, fluorescence polarization; receptor liganded with 1 µM T3;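 note: plate controls were bound peptide for no effect and peptide without receptor for full effect; nearly all actives have a fitted effect of over 50% in size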
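Human TRb ligand-binding domain (0.6 uM) is mixed with 20 nM Texas Red SRC2 peptide and 1 uM T3; after compound addition and 5 hr at ambient temperature, polarization is measured and normalized to unbound and bound controls.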
TexasRed fluor – Total Fluorescence Counterscreen for Inhibitors of the Interaction of Thyroid Hormone Receptor and Steroid Receptor Coregulator 2 | actives 0.29% (n = 280,000) | Potency, µM (top dose mostly 106 µM), for the others: top-dose fluorescence change, negative = quenching | TRb/SRC2 Texas Red total fluorescence interference; active = well fitted curve in either direction with a large enough effect; inconclusive = small, poorly fitted or top-dose-only effect
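Flags fluorescent or light-absorbing compounds by total fluorescence, S + 2P, at 555 nm excitation and 632 nm emission. Mixture: 20 nM Texas Red SRC2 peptide, 0.6 uM human TRb LBD, 1 uM T3, 5% DMSO; compound exposure 5 h at ambient temperature.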
Tau FP inhib – qHTS for Inhibitors of Tau Fibril Formation, Fluorescence Polarization | Potency, µM (highest dose often 57.7 µM), without a hit: at the highest dose activity, negative = inhibition, actives largely listed as inhibitors | Microtubule-associated protein tau (Homo sapiens), P10636 | actives 0.39% (n = 280,000) | K18 P301L tau heparin fibrillization, Alexa594 FP, 6 h; note: nearly all actives have a fitted effect of over 55% in size
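Steps: dispense K18 P301L tau (15 uM plus 0.24 uM Alexa 594 tracer, final) in pH 7 sodium acetate; add compound; add heparin (20 uM final); incubate 6 hr, 37 C; add ThT (30 uM final); after 1 hr ambient, read FP.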
Tau fluor cs – Counterscreen qHTS for Inhibitors of Tau Fibril Formation, Fluorescence Polarization; tau K18 P301L Alexa594 fluorescence, heparin fibrillization; Potency, µM (titrated, usually from 57.7 µM), without a hit: at the top dose activity change, negative = decrease; actives 0.93% (n = 280,000); note: nearly all actives have a fitted effect of over 55% in size
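Human tau K18 P301L (15 uM unlabeled, 0.24 uM Alexa 594-labeled) in 100 mM sodium acetate pH 7 with 20 uM heparin, 6 hr at 37 C. ThT 30 uM added, 1 hr ambient; Alexa 594 FP and total fluorescence read at 555/632 nm.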
RGS12 GoLoco inh – qHTS Assay for Inhibitors of RGS12 GoLoco Motif Activity (Red Fluorophore). Potency, µM (titrated, usually from 61.6 µM), for inactives: at the highest dose activity, negative = inhibition, hits mostly inhibitors. Gai1:RGS12 GoLoco peptide FP, rhodamine, 10 min. AID 880, 2007. Guanine nucleotide-binding protein G(i) subunit alpha-1 (Homo sapiens), P63096. actives 0.44% (n = 230,000); active = well fitted inhibition curve with a large enough effect, not every such curve was filed as active; inactive = no such curve, though single readings can be large or run the other way; note: nearly all actives have a fitted effect of over 30% in size
Target sequence (P63096 whole entry, looked up): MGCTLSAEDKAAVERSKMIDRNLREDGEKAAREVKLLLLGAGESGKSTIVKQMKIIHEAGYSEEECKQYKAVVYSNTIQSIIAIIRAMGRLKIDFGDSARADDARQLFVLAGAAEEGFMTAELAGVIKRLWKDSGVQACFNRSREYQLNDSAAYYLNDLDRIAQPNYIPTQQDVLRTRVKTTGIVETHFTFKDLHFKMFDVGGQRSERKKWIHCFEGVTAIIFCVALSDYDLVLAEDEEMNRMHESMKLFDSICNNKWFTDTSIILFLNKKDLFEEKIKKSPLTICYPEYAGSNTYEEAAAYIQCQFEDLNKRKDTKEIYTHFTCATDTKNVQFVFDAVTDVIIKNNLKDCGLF
* = called active by the depositor; [ ] = dose if it differs, or a comment. Unless noted, calls come from the whole dose curve; as a rule, active = well fitted curve in the direction sought with a large enough effect; inconclusive = small, poorly fitted or top-dose-only effect, or another doubt; inactive = no such curve, though single readings can be large; an effect the other way counts as inactive or inconclusive. Unless noted, % is set by controls: 0 for no effect and ±100 for the full control effect; potency is the fitted concentration of half-maximal effect.

Screening O=C1/C(=C/c2ccco2)SC(=S)N1CC1CCCO1 (stereo not drawn) returned Tau ThT inhib 20µM*, TRb-SRC2 inh -7.2%, TexasRed fluor 1.6%, Tau FP inhib inconclusive, Tau fluor cs inconclusive and RGS12 GoLoco inh 75.4%.
For Cc1ccc2c(c1)N(C(=O)N1CCC(C(=O)NC3CCCCCC3)CC1)CC(C)O2 (stereo not drawn) the results were Tau ThT inhib inconclusive, TRb-SRC2 inh -1.8%, TexasRed fluor 3.0%, Tau FP inhib 7.6% and Tau fluor cs 10µM*[quencher].
Screening Cc1ccc(P(=O)(CSC(=N)N)c2ccc(C)cc2)cc1 returned Tau ThT inhib 12.6µM*, TRb-SRC2 inh 0.3%, TexasRed fluor -4.3%, Tau FP inhib inconclusive, Tau fluor cs -15.7% and RGS12 GoLoco inh -7.9%.
CCC1CN(S(=O)(=O)c2cc(-c3onc(C)c3C)ccc2C)c2cc(Cl)ccc2O1 (stereo not drawn) was read as Tau ThT inhib 0.9%, TRb-SRC2 inh 2.5%, TexasRed fluor -1.5%, Tau FP inhib -11.9% and Tau fluor cs -19.1%.
For O=C(O)c1ccc(Cc2ccccc2C(=O)O)cc1 the results were RGS12 GoLoco inh -3.9%[14.2 µM].
[O-][n+]1ccccc1SSc1cccc[n+]1[O-] was read as TRb-SRC2 inh 7.5%, TexasRed fluor 0.2% and RGS12 GoLoco inh -5.3%.
For COc1ccc(CCNC(=O)c2cc3c(-c4ccc(OC)c(OC)c4)nn(C)c3s2)cc1OC the results were Tau ThT inhib -16.2%, TRb-SRC2 inh -2.8%, TexasRed fluor -3.0%, Tau FP inhib 12.7% and Tau fluor cs inconclusive.
Screening O=C1/C(=C\c2ccco2)CCC/C1=C\c1ccco1 returned Tau ThT inhib 17.8µM*, TRb-SRC2 inh 8.9%, TexasRed fluor -0.3%, Tau FP inhib inconclusive, Tau fluor cs -25.6% and RGS12 GoLoco inh 33.1%.
`CC(C)ON(C(C(=O)NO)C(C)C)S(=O)(=O)c1ccc(-c2ccccc2)cc1` (stereo not drawn) gave TRb-SRC2 inh 2.0% and TexasRed fluor 0.4%.
CCOC(=O)C1=C(C)NC2=C(C(=O)c3ccccc32)C1c1ccc([N+](=O)[O-])o1 (stereo not drawn) was read as Tau ThT inhib inconclusive, TRb-SRC2 inh 0.4%, TexasRed fluor -3.3%, Tau FP inhib 6.0%, Tau fluor cs inconclusive and RGS12 GoLoco inh 7.0%.
Screening CCCCC(CC)CNC(=O)CCCc1nnc2n(CCC)c(=O)c3sccc3n12 (stereo not drawn) returned Tau ThT inhib -7.8%, TRb-SRC2 inh -7.5%, TexasRed fluor -1.9%, Tau FP inhib -0.5% and Tau fluor cs -18.9%.
CC(C)(CN)SCc1ccccc1 was read as RGS12 GoLoco inh 1.0%[14.2 µM].
For Cc1cc(-c2nsc(=O)o2)c(S(C)(=O)=O)s1 the results were Tau ThT inhib 31.6µM*, TRb-SRC2 inh -8.8%, TexasRed fluor -1.5%, Tau FP inhib inconclusive, Tau fluor cs -13.3% and RGS12 GoLoco inh -11.2%.
For CCOC(=O)C1CCN(C(=O)Nc2ccc3nc(-c4ccco4)c(-c4ccco4)nc3c2)CC1 the results were Tau ThT inhib 3.16µM*, TRb-SRC2 inh 3.2%, TexasRed fluor inconclusive, Tau FP inhib inconclusive, Tau fluor cs inconclusive and RGS12 GoLoco inh 11.9%.
Screening CCc1ccc(CNC(=O)c2sc3ncnc(N(C)C4CCCCC4)c3c2C)cc1 returned Tau ThT inhib -12.2%, TRb-SRC2 inh -4.0%, TexasRed fluor -0.8%, Tau FP inhib -10.1% and Tau fluor cs -14.6%.
